Data on 19 compounds can be found in PubChem BioAssay (Tox21).

The nature of assay [1]: qHTS RealTime-Glo MT Cell Viability Assay in HEK293 cells - 16 hour (AID 1224872). Further: nearly all actives have a fitted effect of over 50% in size. In short, it runs like this: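 Reads taken at 0, 8, 16, 24, 32 and 40 h from the same wells. HEK293 cells (600/well) carried RealTime-Glo reagents from seeding, with compound added after a 5 h settle at 37 C.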
The nature of assay [2]: qHTS RealTime-Glo MT Cell Viability Assay in HepG2 cells - 8 hour (AID 1224873). Further: nearly all actives have a fitted effect of over 55% in size. In short, it runs like this: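 HepG2 cells (600/well) mixed with RealTime-Glo MT reagent, settled 5 h at 37 C/5% CO2 before compound addition. Nonlytic NanoLuc luminescence from viable-cell prosubstrate reduction read repeatedly during 40 h treatment at 37 C.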
(In general: qHTS replaces the single test concentration by a dilution series.)

The nature of assay [3]: qHTS RealTime-Glo MT Cell Viability Assay in HEK293 cells - 40 hour (AID 1224874). Further: nearly all actives have a fitted effect of over 50% in size. The conditions noted are these: RealTime-Glo luminescence; max response: stronger effect = lower value. In short, it runs like this:
(§1)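 qHTS format; HEK293 cells with NanoLuc/prosubstrate reagent, 37 C/5% CO2 for 5 h pre-dosing; compounds 23 nL in DMSO; luminescence at each time point reflects viable cells.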

Assay [4] is described as follows: A CellTox Green Cytotoxicity Assay to monitor cytotoxicity in HEK293 cells - 24 hour (AID 1224875). Further: nearly all actives have a fitted effect of over 45% in size. In short, it runs like this:
(§2)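 Each value comes from one timepoint of a single continuous run in which HEK293 cells with CellTox Green were exposed to compound for up to 40 h at 37 C, dye fluorescence rising with cell death.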

Assay [5] in a line: A CellTox Green Cytotoxicity Assay to monitor cytotoxicity in HepG2 cells - 16 hour (AID 1224876). Further: nearly all actives have a fitted effect of over 45% in size. In short, it runs like this: (§3)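 Continuous culture of HepG2 cells with a membrane-impermeant DNA dye; rising fluorescence marks dead cells. Compound exposure lasted up to 40 h at 37 C, with reads every 8 h from 0 h.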
Assay [6] can be described thus: qHTS RealTime-Glo MT Cell Viability Assay in HepG2 cells - 32 hour (AID 1224877). Further: nearly all actives have a fitted effect of over 55% in size. In short, it runs like this: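 HepG2 suspension premixed with RealTime-Glo reagents is plated at 600 cells per well and left 5 h at 37 C/5% CO2. Compounds in DMSO then go in, and bioluminescence reflecting viable cell number is recorded over 40 h.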
Assay [7] in a line: A CellTox Green Cytotoxicity Assay to monitor cytotoxicity in HepG2 cells - 24 hour (AID 1224878). Further: nearly all actives have a fitted effect of over 45% in size. In short, it runs like this: as §3
A short description of assay [8]: A CellTox Green Cytotoxicity Assay to monitor cytotoxicity in HepG2 cells - 40 hour (AID 1224879). Further: nearly all actives have a fitted effect of over 40% in size. In short, it runs like this:
as §3

The nature of assay [9]: qHTS RealTime-Glo MT Cell Viability Assay in HEK293 cells - 0 hour (AID 1224880). Further: nearly all actives have a fitted effect of over 45% in size. In short, it runs like this: as §1
Assay [10] is described as follows: A CellTox Green Cytotoxicity Assay to monitor cytotoxicity in HEK293 cells - 32 hour (AID 1224881). Further: nearly all actives have a fitted effect of over 40% in size. In short, it runs like this:
as §2

“And” between values parts separate entries of the source, which are not always exact repeats. Equal entries are not always repeated. Results filed as inconclusive are left out. More than one record can exist for a structure, and the calls need not agree. The source made the active and inactive calls. The call rests on the fitted dose curve; in most records, active means well fitted curve in the direction sought with a large enough effect in the repeat runs; inconclusive means weak or mixed curves; inactive means no such curve, though single readings can be large; an effect the other way counts as inactive or inconclusive.
On the % scale 0 is the no-effect control and ±100 the full control effect; potency means the concentration at half of the fitted maximal effect.

For `C1COCCN1`, the Potency result in assay [1], in [2], in assay [4], in assay [5], in assay [6] and in assay [7] was “inactive” in each case. The Potency entry in [8], in assay [9] and in assay [10] was “inactive” throughout. For the same compound, the max response in assay [3] is -0.365% (inactive) and -12.5% (inactive) and 10.6% (inactive).
As for `IC(I)I`, the Potency result in [1], in assay [2], in assay [4], in assay [5], in assay [7] and in assay [8] was “inactive” throughout. The Potency entry in assay [9] and in [10] was “inactive” throughout. Moreover, in [3], the max response is 7.94% (inactive) and 2.04% (inactive). The Potency in assay [6] is 24.5 µM (active) and 17.4 µM (active).
For `ClC/C=C/CCl`, the Potency result in [1], in assay [2], in assay [4], in assay [5], in assay [6] and in assay [7] was “inactive” each time. For the same compound, the Potency entry in assay [8], in assay [9] and in assay [10] was “inactive” in each case. Also, the max response in [3] was 18.6% (inactive) and 9.13% (inactive).
`CCCCCCOCCOCCO`: the Potency result in assay [1], in [2], in assay [4], in assay [5], in [6] and in assay [7] was “inactive” throughout. The Potency entry in [8], in [9] and in assay [10] was “inactive” each time. In assay [3], the max response is 4% (inactive) and -0.302% (inactive).
As to `O=C(CCCN1CCC(O)(c2ccc(Cl)cc2)CC1)c1ccc(F)cc1`, the Potency is 13.8 µM (active) and 5.35 µM (active) in assay [1]; 49 µM (active) and inactive in assay [2]; 21.9 µM (active) and 8.49 µM (active) in assay [3]; 43.6 µM (active) and inactive in assay [5]; 49 µM (active) and inactive in assay [6]; 24.5 µM (active) in assay [7]. In addition, the Potency in assay [8] was 24.5 µM (active) and 26.8 µM (active); in assay [10], 49 µM (active) and inactive. Besides, the Potency result in [9] was “inactive”.
In the case of `CC(C)=CCO`, the Potency result in assay [1], in [2], in assay [4], in [5], in assay [6] and in [7] was “inactive” in each case. Moreover, the Potency entry in assay [8], in assay [9] and in assay [10] was “inactive” each time. Besides, the max response in assay [3] is 4.01% (inactive) and 0.683% (inactive).
As to `COc1cc([C@H]2Oc3cc([C@H]4Oc5cc(O)cc(O)c5C(=O)[C@@H]4O)ccc3O[C@@H]2CO)ccc1O`, the Potency entry in [1], in [2], in assay [6] and in assay [9] was “inactive” each time. Also, in assay [3], the max response was -16.5% (inactive). The Potency result was “inactive and 21.3 µM (active)” in [5]; “inactive and 21.3 µM (active)” in [7]; “inactive and 21.3 µM (active)” in assay [8]; “inactive and 15.1 µM (active)” in assay [10].
On to `Nc1ccc(N)c(Cl)c1`, for which the Potency in [1] was 48.9 µM (active); in [2], “inactive and 49 µM (active)”; in [5], “inactive and 27.5 µM (active)”; in [7] it was “inactive and 43.6 µM (active)”; in assay [8], “inactive and 43.6 µM (active)”; in [10], “inactive and 27.5 µM (active)”. In assay [3], the max response is -27.4% (inactive) and -12.8% (inactive). Also, the Potency result in assay [6] and in [9] was “inactive” in each case.
On to `CC1(C)NC(=O)N(c2ccc([N+](=O)[O-])c(C(F)(F)F)c2)C1=O`, for which the Potency entry in [2], in assay [4], in [5], in [6], in [7] and in assay [8] was “inactive” each time. In addition, the Potency entry in assay [9] and in [10] was “inactive” each time. Further, in assay [3], the Potency was 24.5 µM (active).
`Oc1ccc(C(c2ccc(O)cc2)C(Cl)(Cl)Cl)cc1`: the Potency entry in assay [2], in assay [4], in assay [5], in [6], in [7] and in [8] was “inactive” throughout. In addition, the Potency result in assay [9] and in assay [10] was “inactive” in each case. Moreover, the Potency in [3] is 34.5 µM (active).
With `Nc1ccc2c(O)cc(S(=O)(=O)O)cc2c1`, the Potency result in assay [1], in [2], in [4], in assay [5], in assay [6] and in assay [7] was “inactive” in each case. In addition, the Potency entry in assay [8], in assay [9] and in assay [10] was “inactive” throughout. Also, the Potency in [3] is 6.17 µM (active).
Turning to `c1ccc2c(c1)[nH]c1ccccc12`, the Potency result in assay [1], in assay [2], in assay [4], in [5], in [6] and in assay [7] was “inactive” each time. Moreover, the Potency result in assay [9] and in [10] was “inactive” in each case. Also, the max response in [3] is -8.89% (inactive).
For the compound `CCC(=O)O[C@H]1[C@H](O[C@@H]2[C@@H](C)[C@H](O[C@H]3C[C@@](C)(OC)[C@@H](O)[C@H](C)O3)[C@@H](C)C(=O)O[C@H](CC)[C@@](C)(O)[C@H](O)[C@@H](C)C(=O)[C@H](C)C[C@@]2(C)O)O[C@H](C)C[C@@H]1N(C)C`, the Potency entry in assay [1], in [2], in assay [5], in assay [6], in [7] and in [8] was “inactive” each time. The Potency result in [9] was “inactive”. For the same compound, the max response in assay [3] was -5.5% (inactive). In addition, the Potency in assay [10] was 28.9 µM (active) and inactive.
For `C=CC(=O)OCCCC`, the Potency entry in [1], in assay [2], in [4], in assay [5], in assay [6] and in [7] was “inactive” throughout. Further, the Potency result in assay [8], in [9] and in [10] was “inactive” throughout. Further, the max response in assay [3] is 6.68% (inactive) and 3.94% (inactive).
As for `CN(C)CCCN1c2ccccc2Sc2ccc(Cl)cc21`, the Potency is 30.9 µM (active) and 21.3 µM (active) in assay [1]; 54.9 µM (active) in [2]; 21.9 µM (active) and 21.3 µM (active) in assay [3]; 49 µM (active) in assay [4]; 49 µM (active) and 21.3 µM (active) in [5]; 34.7 µM (active) and 23.9 µM (active) in [6]. For the same compound, the Potency in [7] is 38.9 µM (active) and 21.3 µM (active); in assay [8], 24.5 µM (active) and 21.3 µM (active); in [10], 43.6 µM (active).
Consider `CC(=O)O[C@]1(C(C)=O)CC[C@H]2[C@@H]3C=C(C)C4=CC(=O)CC[C@]4(C)[C@H]3CC[C@@]21C`, for which the Potency result in assay [2], in assay [4], in assay [5], in [6], in assay [7] and in [8] was “inactive” in each case. Also, the Potency entry in [10] is “inactive”. For the same compound, the Potency in [3] is 19.5 µM (active) and 10.7 µM (active); in assay [9] it was 5.49 µM (active) and 2.68 µM (active).
As for `Nc1ccc(O)c(N)c1`, the Potency result in assay [1], in assay [2], in [4], in [5], in assay [6] and in assay [7] was “inactive” each time. In addition, the Potency entry in assay [8] and in [10] was “inactive” in each case. Further, in assay [3], the max response is -10.8% (inactive) and -11.4% (inactive).
As for `C[C@]12CC[C@@H]3c4ccc(O)cc4CC[C@H]3[C@@H]1CC[C@H]2O`, the Potency result in [2], in assay [4], in assay [5], in [6], in assay [7] and in [9] was “inactive” throughout. Besides, in assay [10], the Potency entry was “inactive”. The Potency in assay [3] was 5.59 µM (active) and 15.5 µM (active); in assay [8], 9.94 µM (active) and 34.7 µM (active).
Regarding `NCCS(=O)(=O)O`, the Potency result in assay [1], in [2], in assay [4], in assay [5], in assay [6] and in assay [7] was “inactive” throughout. The Potency entry in assay [8], in assay [9] and in assay [10] was “inactive” throughout. Also, in assay [3], the max response was 13.2% (inactive) and 2.94% (inactive).
